Experimental data reported in PubChem BioAssay AID449739 (Vanderbilt High Throughput Screening Facility, 2010).
Among all 100,000 compounds or so, about 4,200 (4.2%) were called active. This excerpt belongs to a sample that is enriched for actives. Values without a mark were called inactive.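 Rule for the calls: active = single-dose well whose peak fluorescence ratio is a statistical outlier from its plate by either plate-standardised score or position-corrected B-score; inactive = the rest.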

Target: Voltage-dependent T-type calcium channel subunit alpha-1H (Homo sapiens) (UniProt O95180)
Sequence (O95180 whole entry, looked up): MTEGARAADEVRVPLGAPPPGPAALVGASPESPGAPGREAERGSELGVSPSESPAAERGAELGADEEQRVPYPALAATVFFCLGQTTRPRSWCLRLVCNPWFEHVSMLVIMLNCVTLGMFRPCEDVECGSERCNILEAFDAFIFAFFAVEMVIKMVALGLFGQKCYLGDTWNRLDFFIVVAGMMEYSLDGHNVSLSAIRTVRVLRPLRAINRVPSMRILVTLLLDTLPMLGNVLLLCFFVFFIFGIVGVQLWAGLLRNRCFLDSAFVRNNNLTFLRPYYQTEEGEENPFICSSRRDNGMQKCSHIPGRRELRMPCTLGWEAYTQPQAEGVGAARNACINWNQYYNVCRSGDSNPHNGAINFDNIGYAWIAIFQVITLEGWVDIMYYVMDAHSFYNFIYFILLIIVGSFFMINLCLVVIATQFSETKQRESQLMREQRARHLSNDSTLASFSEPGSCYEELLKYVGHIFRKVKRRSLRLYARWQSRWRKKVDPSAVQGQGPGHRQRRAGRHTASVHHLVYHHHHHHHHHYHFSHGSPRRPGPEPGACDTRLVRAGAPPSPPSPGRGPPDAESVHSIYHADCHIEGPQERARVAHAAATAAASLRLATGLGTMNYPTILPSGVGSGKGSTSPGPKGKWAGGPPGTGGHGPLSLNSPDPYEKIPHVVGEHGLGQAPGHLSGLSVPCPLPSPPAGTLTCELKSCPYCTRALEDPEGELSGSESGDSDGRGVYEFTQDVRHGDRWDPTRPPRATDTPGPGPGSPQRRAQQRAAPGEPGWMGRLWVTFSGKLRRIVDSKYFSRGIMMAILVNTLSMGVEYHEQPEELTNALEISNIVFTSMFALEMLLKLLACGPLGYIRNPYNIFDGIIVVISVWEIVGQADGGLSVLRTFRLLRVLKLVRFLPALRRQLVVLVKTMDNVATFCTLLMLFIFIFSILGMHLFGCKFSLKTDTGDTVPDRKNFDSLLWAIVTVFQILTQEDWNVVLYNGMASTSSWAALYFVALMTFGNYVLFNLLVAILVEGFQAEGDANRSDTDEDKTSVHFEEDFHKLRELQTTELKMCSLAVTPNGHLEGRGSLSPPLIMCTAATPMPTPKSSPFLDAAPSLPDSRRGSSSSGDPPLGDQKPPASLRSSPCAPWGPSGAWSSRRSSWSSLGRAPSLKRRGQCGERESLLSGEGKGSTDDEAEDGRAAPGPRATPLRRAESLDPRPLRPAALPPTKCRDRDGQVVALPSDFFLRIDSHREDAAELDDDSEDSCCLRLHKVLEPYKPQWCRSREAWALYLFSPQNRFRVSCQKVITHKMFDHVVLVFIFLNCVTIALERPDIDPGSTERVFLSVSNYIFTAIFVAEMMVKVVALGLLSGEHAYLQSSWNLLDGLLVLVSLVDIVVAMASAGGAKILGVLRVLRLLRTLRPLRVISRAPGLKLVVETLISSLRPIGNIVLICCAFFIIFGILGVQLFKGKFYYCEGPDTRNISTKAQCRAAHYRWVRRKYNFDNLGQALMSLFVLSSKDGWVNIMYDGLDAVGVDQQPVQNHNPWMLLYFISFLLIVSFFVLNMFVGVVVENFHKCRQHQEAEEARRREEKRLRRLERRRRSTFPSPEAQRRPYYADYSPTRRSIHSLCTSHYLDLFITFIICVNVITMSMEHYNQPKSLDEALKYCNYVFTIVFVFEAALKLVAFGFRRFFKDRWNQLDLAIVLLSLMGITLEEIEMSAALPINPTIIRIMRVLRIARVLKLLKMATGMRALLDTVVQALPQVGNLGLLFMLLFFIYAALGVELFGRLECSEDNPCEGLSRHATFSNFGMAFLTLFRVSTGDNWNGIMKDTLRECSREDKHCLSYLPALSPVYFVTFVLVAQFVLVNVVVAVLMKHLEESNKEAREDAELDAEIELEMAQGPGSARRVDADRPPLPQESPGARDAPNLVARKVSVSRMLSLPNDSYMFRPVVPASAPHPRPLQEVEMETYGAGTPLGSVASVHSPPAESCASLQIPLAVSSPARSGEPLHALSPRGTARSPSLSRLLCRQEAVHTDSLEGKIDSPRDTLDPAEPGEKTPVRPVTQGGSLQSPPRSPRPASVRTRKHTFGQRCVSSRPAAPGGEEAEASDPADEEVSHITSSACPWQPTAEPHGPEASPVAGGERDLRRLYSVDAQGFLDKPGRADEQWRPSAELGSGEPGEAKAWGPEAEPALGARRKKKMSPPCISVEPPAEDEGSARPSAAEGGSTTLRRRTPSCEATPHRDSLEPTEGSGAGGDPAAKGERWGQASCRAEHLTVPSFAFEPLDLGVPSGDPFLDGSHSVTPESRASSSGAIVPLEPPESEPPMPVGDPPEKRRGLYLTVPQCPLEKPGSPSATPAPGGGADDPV
Assay: Cav3.2 calcium influx blockers – cell-based, Fluo-4 calcium fluorescence, FDSS, MLSMR library, primary screen (AID 449739)
Conditions: Cav3.2-expressing cells, at 10 µM, stronger effect = lower value

Row | SMILES | B-score
1 | Cc1ccc(-n2c(C)cc(/C=N/Nc3ccc([N+](=O)[O-])cn3)c2C)c(C)c1 | -3.21
2 | CCN(CC)CCC(c1cc(OC)c(OC)c(OC)c1)c1c(OC)cc(OC)c2c(-c3ccccc3)cc(=O)oc12 (stereo not drawn) | -1.5
3 | CCOc1ccc(C(CCc2ccccc2)NC(=O)c2ccc(OC)c(OC)c2)cc1OCC (stereo not drawn) | -1.85
4 | CC1(C)C=C2[C@H]3CC[C@@H]4[C@@]5(C)CCC(=O)C(C)(C)[C@@H]5CC[C@@]4(C)[C@]3(C)CC[C@@]2(C(=O)O)CC1 | -0.0499
5 | COc1ccc2c(c1)CC[C@@H]1[C@@H]2CC[C@]2(C)C(=O)CC[C@@H]12 | -0.311
6 | O=S(=O)(O)c1nc2ccccc2n1Cc1ccc(Cl)cc1 | -0.194
7 | CC(N=Cc1nc(-c2ccccc2)oc1O)c1ccccc1 (stereo not drawn) | -4.84 (active)
8 | COC(=O)C1=C(C)Nc2ncnn2C1c1ccco1 (stereo not drawn) | -0.126
9 | O=C(CSCc1ccccc1Cl)NNC(=O)c1ccccc1 | -0.234
10 | c1ccc(CSc2nnc(-c3ccco3)n2Cc2ccccc2)cc1 | -4.26 (active)
11 | CNC(=O)CN1C(=O)c2ccccc2S1(=O)=O | 0.319
12 | Cc1ccc(S(=O)(=O)N(CC(=O)N2CCc3ccccc3C2)c2cccc(Cl)c2)cc1 | -5.57 (active)
13 | N=c1c2c(-c3ccccc3)c(-c3ccccc3)n(Cc3ccccc3)c2ncn1CCCO | -7.3 (active)
14 | COC(C[C@@H](O)C[C@@H](O)[C@H](C)OCc1ccccc1)OC | 0.484
15 | CC(/C=C/C1(O)C(C)CC(=O)CC1(C)C)OC1OC(CO)C(O)C(O)C1O (stereo not drawn) | 0.424
16 | COc1ccc(-c2cc(C(=O)n3cnc4ccccc43)c3ccccc3n2)cc1 | -0.0392
17 | CC(C)C(NS(=O)(=O)c1cccs1)C(=O)Nc1nc(C(C)(C)C)cs1 (stereo not drawn) | -3.54
18 | O=C(Nc1cccc(NC(=O)N2CCN(c3ccccc3)CC2)c1)N1CCN(c2ccccc2)CC1 | -6.86 (active)
19 | O=C(c1ccco1)N1CCN(C(=O)C2c3ccccc3Oc3ccccc32)CC1 | 0.29
20 | COC(=O)c1cn(CC(=O)NCc2cccs2)c2ccccc12 | -0.599
21 | CCOC(=O)C(C)Sc1nc2ccccc2c(=O)n1CC1CCCCC1 (stereo not drawn) | -2.88
22 | C=CCn1c(N)cc(=O)nc1SCC(=O)Nc1cccc2ccccc12 | -0.0155

Row | SMILES | B-score
23 | CC(C)CC(CO)N1CCN(C(=O)c2ccc(Cl)cc2Cl)CCC1=O (stereo not drawn) | 0.363
24 | Cc1nnc(NC(=O)Nc2ccc(Cl)c(Cl)c2)s1 | -0.569
25 | C[C@@H]1NC(=O)c2cc([N+](=O)[O-])cc(F)c2NCCC[C@@H](C(N)=O)NC(=O)[C@H](CC(N)=O)NC1=O | 0.0125
26 | O=C(NCc1ccco1)c1cc2sccc2n1Cc1ccc(F)cc1 | -5.53 (active)
27 | Cc1ccc2cc(CCNC(=O)c3ccc4c(c3)OCO4)c(=O)[nH]c2c1 | 0.446
28 | Cc1cc(C)cc(OCC(=O)NNC(=O)c2cc3ccccc3oc2=O)c1 | 0.0296
29 | O=C1c2ccccc2S(=O)(=O)c2cc(N3CCN(c4ccccn4)CC3)ccc21 | 0.804
30 | O=C(c1cccc(F)c1)N1CCN(c2ccc([N+](=O)[O-])c(N3CCCCC3)c2)CC1 | -2.45
31 | COc1ccc2c(c1)CCNC2Cc1ccc(OC)c(O)c1 (stereo not drawn) | 0.0462
32 | C=CCn1c(SCc2c(C(=O)OC)sc(N)c2C(=O)OC)nnc1-c1ccc(Cl)cc1 | -3.5 (active)
33 | Cc1nc(C)c(C(=O)N(c2ccc(C)c(C)c2)C(C(=O)NCc2ccco2)c2ccccc2)s1 (stereo not drawn) | -0.655
34 | CC(C)(C)NS(=O)(=O)CC12CCC(CC1=O)C2(C)C (stereo not drawn) | 0.0444
35 | CC(=O)n1cc([C@@H]2C=C(C(=O)N3CCN(Cc4ccc5c(c4)OCO5)CC3)O[C@H](OCc3ccc(CO)cc3)C2)c2ccccc21 | -1.49
36 | CC1CCN(CC(=O)c2c[nH]c3ccccc23)CC1 | -0.109
37 | CCOC(=O)c1c(NC(=O)C(C)Sc2c[nH]c3ccccc23)sc2c1CCC2 (stereo not drawn) | -0.96
38 | COc1cccc(NC(=O)CN(C)S(=O)(=O)c2ccc(C)cc2)c1 | 0.446
39 | CCCN(CCC)C(=O)C1c2ccccc2Oc2ccccc21 | -4.57 (active)
40 | Cc1cc(N2C(=O)C(=O)/C(=C(/O)c3ccc(Cl)cc3)C2c2cccc(Br)c2)no1 (stereo not drawn) | -7.89 (active)
41 | CCOc1cc(/C=C2/N=C(c3ccc(C(C)(C)C)cc3)OC2=O)cc(Cl)c1OS(C)(=O)=O | -1.04
42 | C=CCNc1nc(N)c(C(=C(C#N)C#N)c2ccccc2)s1 | -0.0432
43 | CNC(=O)CSc1nnc(CCc2ccccc2)n1-c1ccccc1 | -0.00574
44 | Cc1cc(C)cc(NC(=O)c2cccc(NC(=O)C3C4CC5OC(=O)C3C5C4)c2)c1 (stereo not drawn) | -0.673

Row | SMILES | B-score
45 | CCc1nnc(SCc2cccc(F)c2)nc1CC | -2.53
46 | O=C(N/N=C\c1cccc(Br)c1)c1ccccc1-n1cccc1 | -6.5 (active)
47 | COc1ccc(OCC(=O)NN2Cc3ccccc3C2=N)cc1 | 0.0596
48 | Cc1cccc(N(C(=O)Cc2cccs2)C(C(=O)NC2CCCC2)c2ccsc2)c1 (stereo not drawn) | -1.16
49 | CC(C)C(=O)Nc1cccc(NC(=S)NC(=O)C(c2ccccc2)c2ccccc2)c1 | -5.49 (active)
50 | N#Cc1cc([N+](=O)[O-])ccc1Oc1cccc(/C=N/NC(=O)c2ccc(Cl)cc2)c1 | -0.086
51 | Cc1ccc(SCC2=NNC(=O)C2)cc1 | -0.242
52 | Cc1nc(-c2ccc(Cl)cc2)sc1C1(C)CC(c2ccc(Br)cc2)=NO1 (stereo not drawn) | -0.405
53 | C=C1C2C[C@H](O)C(C)(C)[C@@]2(O)[C@H](O)C[C@]23C[C@@](C)(O)[C@H](CC[C@H]12)[C@H]3O (stereo partly drawn) | 0.00132
54 | COc1ccccc1NC(=O)CSc1nnc(Cc2cccn2C)n1-c1ccc(F)cc1 | -2.37
55 | CC(C)C(OC(=O)c1cccs1)C(=O)NC1CCCCC1 (stereo not drawn) | -0.509
56 | Cc1ccc(C(=O)N/N=C/c2sc(=O)n(Cc3cccc(C(=O)O)c3)c2Cl)cc1 | 2.4
57 | Cc1cccc(NC(=O)C(C)N2C(=O)C3C4CC(C(Br)C4Br)C3C2=O)c1 (stereo not drawn) | -4.83 (active)
58 | COC(=O)c1sccc1NC(=O)CCC1CCCC1 | -0.847
59 | CCOC(=O)CN1C(=O)C(=O)c2cc(C)ccc21 | 0.0584
60 | CCOC(=O)CSC1=C(C#N)C(c2ccco2)C(C(=O)OCc2ccccc2)=C(C)N1 (stereo not drawn) | -3.01
61 | COc1ccc(N2CCN(C(=O)c3ccc4c(Cl)c5c(nc4c3)CCCC5)CC2)cc1 | -0.0196
62 | C#CCOCCOCCOCCNc1nc(N2CCN(C(=O)[C@H](C(C)C)n3cc(CCO)nn3)CC2)nc(N2CCN(C(=O)[C@H](C(C)C)n3cc(CCO)nn3)CC2)n1 | 0.0404
63 | C#CCOCCOCCOCCNc1nc(N2CCN(C(=O)[C@H](C(C)C)n3cc(CCO)nn3)CC2)nc(N2CCN(C(=O)[C@H]([C@@H](C)CC)n3cc(CCCN=C(N)N)nn3)CC2)n1 | 0.0921
64 | COc1ccccc1NC(=O)CSc1nnc(-c2ccoc2C)n1CCc1ccccc1 | -2.79
65 | Cc1nc(C(=O)Nc2ccc(Cl)cc2)sc1C1(C)CC(c2ccccc2)=NO1 (stereo not drawn) | 0.201
66 | O=C(CC(O)(C(F)(F)F)C(F)(F)F)Nc1ccc(Cl)c(Cl)c1 | -6.32 (active)

Row | SMILES | B-score
67 | Cc1[nH]n(-c2cccc(Cl)c2)c(=O)c1-c1ccc(Cl)cc1 | -7.48 (active)
68 | CCCCc1nnc(NC(=O)CSc2nc(C)cc(=O)[nH]2)s1 | -0.0258
69 | CCO[C@@H]1OC(C(=O)NCc2nc3ccccc3[nH]2)=C[C@H](C2CCCCC2)[C@H]1CCCO | -0.192
70 | CC(C)C(=O)OCC(=O)Nc1ccc2c(c1)CCC2 | 0.246
71 | O=C(Nc1ccccc1)c1cccnc1Nc1ccccc1 | 0.697
72 | O=C(CN1CCN(C2CCCCC2)CC1)Nc1ccccc1N1CCCCC1 | -0.124
73 | CCCc1[nH]nc2c1C(c1ccc(Br)s1)C(C#N)=C(N)O2 (stereo not drawn) | 0.903
74 | C/C=C\C=C\C(=O)N1CC2(CC(c3cccc(NC(=O)/C(C)=C\C)c3)=NO2)C[C@H]1C(N)=O (stereo partly drawn) | 0.133
75 | N=c1n(Cc2ccc(Cl)cc2)c2ccccc2n1CC(O)c1ccco1 (stereo not drawn) | -3.51 (active)
76 | Cc1cc([N+](=O)[O-])c(NC2CCCCC2)c([N+](=O)[O-])c1 | -0.266
77 | CCc1ccc2ncc(C(=O)c3ccccc3)c(N3CCOCC3)c2c1 | -0.907
78 | Cc1ccc(NC(=S)NC(=O)c2ccc(-c3ccccc3)cc2)cc1 | -0.678
79 | COc1cc(/C=N\NC(=O)CNC(=O)c2cccc([N+](=O)[O-])c2)ccc1O | 0.194
80 | O=C(CSc1nnc(-c2ccco2)n1Cc1ccccc1)NC(=O)NCc1ccco1 | -1.76
81 | O=C(CSc1nc(C2CC2)nc2ccccc12)Nc1ccc2c(c1)OCCO2 | 0.0431
82 | Cc1ccc(Nc2nc(-c3sc(NC(=O)c4ccccc4)nc3C)cs2)cc1 | -0.00441
83 | Cc1ccc(C2(c3ccc(C)cc3)NC(=O)N(Cc3c(C)noc3C)C2=O)cc1 | -6.31 (active)
84 | O=C(Nc1cccc2ncccc12)C(Cl)(Cl)Cl | 1.36
85 | CN1CC(c2ccccc2)C2(COc3ccccc3C2=O)C12C(=O)Nc1ccccc12 (stereo not drawn) | -2.68
86 | COC(=O)c1ccc(Sc2ccc(F)cc2)c(N)c1 | -2.9
87 | NC(N)=NCCCc1cn(CC(=O)N2CCNCC2)nn1 | 0.0996
88 | O=C(CN1CCN(S(=O)(=O)c2ccc3ccccc3c2)CC1)NC(=O)NC1CCCCC1 | -8.92 (active)
